Source: PubChem BioAssay AID1851 (National Center for Advancing Translational Sciences (NCATS), 2009)
Hit rate of the full screen: of about 16,000 compounds, about 5,100 (32%) were called active. Not shown: some 25% with an inconclusive outcome. Some of the results follow. Unmarked numbers belong to inactive results. Calls come from the whole dose curve; as a rule, active = well fitted curve in the direction sought with a large enough effect; inconclusive = small, poorly fitted or top-dose-only effect, or effect the other way; inactive = no such curve, though single readings can be large or run the other way.

Biological target: Cytochrome P450 3A4 (Homo sapiens) (UniProt P08684)
Sequence (P08684 whole entry, looked up): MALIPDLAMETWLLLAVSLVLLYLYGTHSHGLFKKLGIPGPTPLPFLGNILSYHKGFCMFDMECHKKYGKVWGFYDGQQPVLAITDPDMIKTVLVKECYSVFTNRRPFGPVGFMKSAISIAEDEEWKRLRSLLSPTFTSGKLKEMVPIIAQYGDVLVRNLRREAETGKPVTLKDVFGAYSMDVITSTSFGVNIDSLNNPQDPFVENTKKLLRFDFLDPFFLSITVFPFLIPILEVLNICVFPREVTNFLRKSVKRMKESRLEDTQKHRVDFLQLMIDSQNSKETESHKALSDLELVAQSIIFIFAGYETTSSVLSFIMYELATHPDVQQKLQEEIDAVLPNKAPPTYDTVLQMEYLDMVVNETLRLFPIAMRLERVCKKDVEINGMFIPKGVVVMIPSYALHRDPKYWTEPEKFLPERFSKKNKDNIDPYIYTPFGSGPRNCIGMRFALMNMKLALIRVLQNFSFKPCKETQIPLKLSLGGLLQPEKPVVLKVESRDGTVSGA
Experiment: Cytochrome panel assay with activity outcomes
Conditions: recombinant CYP, pro-luciferin dealkylation, luminescence, p450-cyp3a4; series mostly up to 57.1 µM
% is set by controls: 0 for no effect and ±100 for the full control effect.

Structure (SMILES)	activity, negative = inhibition	AC50
COC1=CC(=O)O[C@@H](/C=C\c2ccccc2)C1	4.42% [at 25.6 µM]	–
C[C@]12CC[C@H](O)C[C@@H]1CC[C@H]1[C@H]2CC[C@]2(C)C(=O)CC[C@@H]12	inactive	–
C[C@H]1C(=O)O[C@@H]2CCN3CC=C(COC(=O)[C@@](C)(O)[C@@]1(C)O)[C@H]23	inactive	–
N[C@H](CCl)C(=O)O	inactive	–
CC(C)(C)c1o[nH]c(=O)c1C[C@H](N)C(=O)O	inactive	–
c1ccc(N2CCC3(CCNCC3)CC2)cc1	inactive	–
CCN1C[C@@]2(COC)CC[C@H](OC)[C@]34[C@@H]1[C@]1(OCO[C@@]15C[C@@H](OC)C1C[C@H]3[C@H]5[C@@H]1OC)[C@H](O)[C@@H]24	inactive	–
CCCCCCC[n+]1ccc(-c2cc[n+](CCCCCCC)cc2)cc1	inactive	–
CCOC(=O)C1=C(C)OC(N)=C(C#N)C12C(=O)N(C)c1ccccc12 (stereo not drawn)	–	6.31 µM (active)
O=C(O)c1ccccc1-c1c2cc(Br)c(=O)cc-2oc2[c]([Hg])c(O)c(Br)cc12	inactive	–
O=[N+]([O-])c1cc([As](=O)(O)O)ccc1O	inactive	–
C[C@@]12CC[C@H]3[C@H](CC=C4C[C@@H](O)CC[C@@]43C)[C@@H]1CC[C@@H]2N(CCO)CCO	12.7% [at 11.4 µM]	–
CNC[C@H](O)c1ccc(O)c(OC)c1	-5% [at 25.6 µM]	–
Cc1ccc(S(=O)(=O)O[C@H]2CN3CCC2CC3)cc1	-7.01% [at 11.4 µM]	–
CCCCC1(CCCC)C(=O)NC(=Nc2cccc(C)c2)NC1=O	–	12.6 µM (active)
CO[C@H]1C=C2CCN(C)[C@@H]2[C@@H]2c3cc4c(cc3C(=O)O[C@H]21)OCO4	-22.2% [at 25.6 µM]	–
CN(C)c1ccc(NC(=O)CN2C(=O)CN=C(c3ccccc3)c3ccccc32)cc1	–	4.47 µM (active)
CNC(C)Cc1ccccc1Sc1ccc(O)cc1 (stereo not drawn)	-6.72% [at 2.29 µM]	–
CC(=O)OC1N=C(c2ccccc2)c2cc(Br)ccc2N(C)C1=O (stereo not drawn)	inactive	–
Nc1ccc(S(=O)(=O)c2ccc(NCN3C(=O)NC(=O)C(=O)C3=O)cc2)cc1	–	2 µM (active)
COCOc1ccc(Br)cc1C(=O)/C=C\c1ccc2c(c1)OCO2	–	3.16 µM (active)
O=C1C2CCN(CC2)C1(CO)CO	inactive	–
N[C@@H](Cc1cc(Br)c(O)c(Br)c1)C(=O)O	-16.7% [at 11.4 µM]	–
CCCN(CCC)[C@@H]1CCc2ccc(O)cc2C1	inactive	–

Structure (SMILES)	activity, negative = inhibition	AC50
CC(N)Cc1ccccc1Sc1ccc(O)cc1 (stereo not drawn)	13.2% [at 2.29 µM]	–
Cc1cc[c]([Sb]2[O][C@H]([C@H](O)[C@H](O)C(=O)O)[C@@H](CO)[O]2)cc1	0.934% [at 11.4 µM]	–
O=C(C1CC(=O)N(C2CCCC2)C1)N1CCC2(CC1)OCCO2 (stereo not drawn)	inactive	–
CCNC(=S)NC1CC2CCCC(C1)N2Cc1ccco1 (stereo not drawn)	-6.93% [at 2.29 µM]	–
CC(=O)OCC(=O)[C@@H]1CC[C@H]2[C@H]3CC[C@H]4C[C@@H](O)CC[C@]4(C)[C@@H]3C(=O)C[C@@]12C	inactive	–
CC[C@]1(C2=NCCN2)Cc2ccccc2O1	inactive	–
O=C(Nc1ccccc1)N1CCCC2(CCN(C(=O)Oc3ccccc3)CC2)C1	–	15.8 µM (active)
CN1CCN(c2ccc3ccccc3n2)CC1	inactive	–
CNC(C)(C)Cc1ccccc1	-9.59% [at 25.6 µM]	–
O=P(O)(O)c1ccccc1 (tested in a mixture with another compound)	-7.35% [at 11.4 µM]	–
C=C(C)[C@H]1CC[C@]2(C(=O)O)CC[C@]3(C)[C@@H](CC[C@H]4[C@@]5(C)CC[C@@H](O)C(C)(C)[C@@H]5CC[C@@]43C)[C@H]12	inactive	–
CCC1(CC)C(=O)C=CNC1=O	inactive	–
O=C(Nc1ccc(F)cc1F)c1cccnc1Oc1cccc(C(F)(F)F)c1	inactive	–
C[C@@]12CC[C@H](O)C[C@@H]1CC[C@H]1[C@@H]2C[C@@H](O)[C@]2(C)[C@@H](C3=CC(=O)OC3)CC[C@]12O	inactive	–
COC(=O)[C@@H]1c2cc3c(c(O)c2[C@@H](O)C[C@]1(C)O)C(=O)c1c(O)cc2c(c1C3=O)O[C@H]1O[C@@]2(C)[C@@H](O)[C@H](N(C)C)[C@H]1O	-12% [at 11.4 µM]	–
Cn1c(O)c(C(c2ccccn2)c2c(O)n(C)c(=S)[nH]c2=O)c(=O)[nH]c1=S	inactive	–
c1csc(CN2CCC3(CCNCC3)CC2)n1	inactive	–
CN1Cc2c(ccc3c2OCO3)[C@@H]2[C@@H](O)Cc3cc4c(cc3[C@@H]21)OCO4	–	5.01 µM (active)
COCCCN1Cc2ccccc2C1=N	inactive	–
Oc1ccc2c3c1O[C@H]1c4c(c5ccccc5n4Cc4ccccc4)C[C@]4(O)[C@H](C2)N(CC2CC2)CC[C@@]314	–	10 µM (active)
O=c1cccc2n1CC1CNC[C@H]2C1	inactive	–
CCCN1CCO[C@@H]2c3cc(O)ccc3OC[C@H]21	inactive	–
CCOc1ccc(C2C(C#N)=C(N)Oc3c2c(=O)oc2ccccc32)cc1 (stereo not drawn)	-8.38% [at 2.29 µM]	–
NC[C@@H](CC(=O)O)c1ccc(Cl)cc1	-14.9% [at 25.6 µM]	–
